Results reported in PubChem BioAssay AID722 (NMMLSC, 2007).
The campaign covered roughly 1,300 compounds. About 40 (3%) were called active. This is one part of a sample in which actives are shown more often than they occur. Unmarked numbers belong to inactive results. Cut-off read from the data, not from the text of the source: active = inhibition above about 30%; inactive = the rest.

biological target: fMet-Leu-Phe receptor (Homo sapiens) (UniProt P21462); test: FPR1 fluorescent ligand binding inhibitors, primary screen, cell-based, flow cytometry, SAR analysis (AID 722); conditions: FPR-expressing cells, active compounds read high, concentration not given here
Sequence (P21462 whole entry, looked up): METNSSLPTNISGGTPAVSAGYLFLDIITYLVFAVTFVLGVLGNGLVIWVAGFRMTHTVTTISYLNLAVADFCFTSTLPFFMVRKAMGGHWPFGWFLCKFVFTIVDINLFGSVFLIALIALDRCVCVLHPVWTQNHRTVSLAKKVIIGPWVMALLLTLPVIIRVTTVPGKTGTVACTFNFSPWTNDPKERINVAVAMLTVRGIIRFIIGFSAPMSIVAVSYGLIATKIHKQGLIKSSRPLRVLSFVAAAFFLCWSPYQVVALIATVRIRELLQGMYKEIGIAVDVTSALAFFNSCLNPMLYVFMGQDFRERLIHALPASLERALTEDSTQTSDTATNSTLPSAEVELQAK

Row | Compound | inhibition
1 | O=C1C(=O)N(c2nncs2)C(c2ccc(F)cc2)/C1=C(\O)c1ccccc1 (stereo not drawn) | 5.9%
2 | CC(=O)C1=C(O)C(=O)N(Cc2ccco2)C1c1ccc(Br)cc1 (stereo not drawn) | -1.5%
3 | COc1ccc(/C(O)=C2/C(=O)C(=O)N(c3ccc(C)c(Br)c3)C2c2ccc(O)cc2)cc1 (stereo not drawn) | -5.2%
4 | Cn1c(OCc2cccnc2)nc2c1c(=O)n(Cc1ccc(F)cc1)c(=O)n2C | 1%
5 | CC(C)(C)c1ccc(C2/C(=C(\O)c3ccc(F)cc3)C(=O)C(=O)N2Cc2cccnc2)cc1 (stereo not drawn) | -1.6%
6 | COc1cccc(OC)c1C(=O)Oc1ccc2c(=O)c(-c3ccc(Cl)cc3)c(C(F)(F)F)oc2c1 | 4.7%
7 | CC(C)c1ccc(C2/C(=C(\O)c3ccc(F)cc3)C(=O)C(=O)N2CCCN2CCOCC2)cc1 (stereo not drawn) | -6%
8 | O=C(Oc1ccc2c(=O)c(Oc3ccccc3Cl)c(C(F)(F)F)oc2c1)c1cccs1 | -8.1%
9 | O=C1CC(c2cccc(F)c2)C2=C(CC(c3cccs3)CC2=O)N1 (stereo not drawn) | -6.6%
10 | COC(=O)c1ccccc1NC(=O)NC1CCCCC1 | -4.1%
11 | CCOc1ccccc1C(=O)N(Cc1ccco1)Cc1ccco1 | -4.7%
12 | Cc1nc2c(C(=O)N3CCCCC3)c[nH]n2c(=O)c1Cc1ccccc1F | -4.3%
13 | COc1cc(C2C(C(=O)c3cc4ccccc4o3)=C(O)C(=O)N2CCN(C)C)cc(OC)c1OC (stereo not drawn) | -6.9%
14 | COCCCN1C(=O)C(=O)/C(=C(/O)c2ccc(C)cc2)C1c1ccc(C(C)C)cc1 (stereo not drawn) | 2.7%
15 | CCOC(=O)c1c(NC(=O)c2ccco2)sc2c1CCC(C)C2 (stereo not drawn) | -0.4%
16 | N#CCn1c(=O)n(Cc2ccccc2)c(=O)c2oc3ccccc3c21 | -0.8%
17 | CN1C(=O)C(=O)/C(=C(\O)c2ccc(Cl)cc2)C1c1ccc(Cl)cc1 (stereo not drawn) | -3.2%
18 | Cc1ccccc1NC(=S)N(Cc1ccco1)C(C)c1ccccn1 (stereo not drawn) | -1%
19 | COc1ccc(/C(O)=C2/C(=O)C(=O)N(CCc3c[nH]c4ccccc34)C2c2ccc(C(C)C)cc2)cc1 (stereo not drawn) | 43.8% (active)
20 | CCCC(=O)N1CCc2cc(OC)c(OC)cc2C1COc1ccc(OC)cc1 (stereo not drawn) | -2.3%
21 | Cc1onc(-c2ccccc2Cl)c1C(=O)Oc1cccc(F)c1 | 3.6%
22 | O=C1C(=O)N(CCN2CCOCC2)C(c2cccs2)/C1=C(\O)c1ccc(S(=O)(=O)N2CCOCC2)cc1 (stereo not drawn) | -1.3%
23 | COCCCN1C(=O)C(=O)/C(=C(/O)c2ccccc2)C1c1ccc(C(C)C)cc1 (stereo not drawn) | 54.4% (active)
24 | O=C(C1=C(O)C(=O)N(CCCN2CCOCC2)C1c1cccnc1)c1cc2ccccc2o1 (stereo not drawn) | 22.2%
25 | CCc1cc2c(=O)c(-c3nc4ccccc4n3C)c(C)oc2cc1OC(C)=O | 78.9% (active)
26 | O=C(C1=C(O)C(=O)N(CCCn2ccnc2)C1c1cccnc1)c1cc2ccccc2o1 (stereo not drawn) | 40.4% (active)
27 | CC(=O)C1=C(O)C(=O)N(CCc2c(C)[nH]c3ccccc23)C1c1cccc(F)c1 (stereo not drawn) | 65.2% (active)

Row | Compound | inhibition
28 | CCOc1ccccc1C1CC(=O)NC2=C1C(=O)CC(c1ccccc1Cl)C2 (stereo not drawn) | -7.2%
29 | CC(=O)C1=C(O)C(=O)N(CCN2CCOCC2)C1c1ccc([N+](=O)[O-])cc1 (stereo not drawn) | 5.7%
30 | COc1ccc(/C(O)=C2/C(=O)C(=O)N(CCc3c(C)[nH]c4ccccc34)C2c2ccc(Cl)cc2)cc1 (stereo not drawn) | 4.2%
31 | CCOC(=O)c1c(NC(=O)c2cc(C)no2)sc(C)c1C | 2.2%
32 | COCCN1C(=O)C(=O)/C(=C(/O)c2ccccc2)C1c1ccc(OC)cc1OC (stereo not drawn) | 10.5%
33 | CCOC(=O)C1NN=C(C(=O)c2ccccc2)C1c1ccccc1 (stereo not drawn) | -1%
34 | COCCN1C(=O)C(O)=C(C(=O)c2cc3ccccc3o2)C1c1ccc(OCc2ccccc2)c(OC)c1 (stereo not drawn) | -2.2%
35 | COC(=O)c1c(NC(=O)c2ccoc2C)sc(C)c1C | 5.4%
36 | COc1ccccc1-c1c(C(F)(F)F)oc2cc(OC(=O)c3ccco3)ccc2c1=O | 59% (active)
37 | CCOC(=O)C(C#N)C(c1ccc2c(c1)OCO2)c1ccccc1OC (stereo not drawn) | -0.7%
38 | COc1cc(C)c2c(=O)c(Oc3ccccc3)c(C(F)(F)F)oc2c1 | 4.2%
39 | Cc1ccc(N2C(=O)CSC2c2ccc(C(C)C)cc2)cc1 (stereo not drawn) | -5.6%
40 | CCCCCCOc1cccc(N2C(=O)C(=O)/C(=C(\O)c3ccccc3)C2c2cccc(F)c2)c1 (stereo not drawn) | 56.3% (active)
41 | COc1ccc(C2C(C(=O)c3cccs3)=C(O)C(=O)N2CCCn2ccnc2)c(OC)c1 (stereo not drawn) | 1.7%
42 | COCCCN1C(=O)C(=O)/C(=C(/O)c2ccccc2)C1c1ccc2c(c1)OCO2 (stereo not drawn) | -1.2%
43 | O=C(C1=C(O)C(=O)N(CCc2ccccc2)C1c1ccc(Cl)cc1)c1cccs1 (stereo not drawn) | 77.6% (active)
44 | CC(C)C(=O)N(Cc1ccco1)S(=O)(=O)c1cccc2cccnc12 | 82.2% (active)
45 | O=C(O)CCCN1C(=O)C(=O)/C(=C(/O)c2ccccc2)C1c1ccc(Br)cc1 (stereo not drawn) | 1.2%
46 | CCOC(=O)c1cc(C)sc1NC(=O)c1ccc(OC)cc1 | -6.6%
47 | COc1ccc(/C(O)=C2/C(=O)C(=O)N(c3ccc(C)c(Br)c3)C2c2cccc(F)c2)cc1 (stereo not drawn) | 20.6%
48 | COc1ccc(C2C(C(C)=O)=C(O)C(=O)N2Cc2ccco2)cc1OC (stereo not drawn) | 1.8%
49 | COc1ccc(C(=O)Oc2ccc3c(=O)c(-c4ccc(OC)c(OC)c4)c(C(F)(F)F)oc3c2)cc1 | 9.4%
50 | COc1cc(C2C(C(=O)c3cc4ccccc4o3)=C(O)C(=O)N2c2nnc(C)s2)ccc1O (stereo not drawn) | -5.6%
51 | COc1ccc(C2C(C(=O)c3cc4ccccc4o3)=C(O)C(=O)N2CCN(C)C)cc1 (stereo not drawn) | -8.1%
52 | COc1ccc(OC)c(C2C(C(=O)/C=C/c3ccccc3)=C(O)C(=O)N2CCCCCC(=O)O)c1 (stereo not drawn) | -3.9%
53 | COC(=O)c1c(NC(=O)c2ccc(C)cc2)sc(C)c1C | -13.3%
